# In the library only some 1.4% were active in any assay of this set; here they are far more common.
# Giardia FBPA inh – blocks Giardia fructose-bisphosphate aldolase activity | 290,000 compounds, 0.71% hits | A8B2U2 | Potency, µM (titrated, usually from 59.6 µM), for the others: top-dose activity, negative = inhibition, hits mostly inhibitors | AID 2451 | purified Giardia FBPA; note: nearly all actives have a fitted effect of over 55% in size
#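 40 nM FBPA preincubated 10 min at RT with compound (up to 57.5 uM final), then substrate plus GAPDH/TPI/NAD/arsenate coupling and diaphorase/resazurin added. Fluorescence read after 20 min at RT, 525/598 nm.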
# Tb PYK inh – inhibitors of Trypanosoma brucei pyruvate kinase; Q57TT1; 410,000 compounds, 0.12% hits; Potency, µM (highest dose often 76.8 µM), for inactives: at the top dose activity, negative = inhibition, most hits filed as inhibitors; TbPYK enzyme, Kinase-Glo Plus ATP luminescence, 45 min; note: nearly all actives have a fitted effect of over 50% in size
#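 Glycolytic pyruvate kinase of T. brucei was incubated with substrate, test compound and 130 uM ADP for 45 minutes at room temperature. Luminescent Kinase-Glo Plus signal was measured after 10 minutes.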
# LmPK inhibitor – LmPK (Leishmania mexicana) enzyme inhibition | AID 1721 | purified LmPK, Kinase-Glo ATP luminescence, 1 h | 290,000 compounds, 0.37% hits | Q27686 | Potency, µM (top dose mostly 57.5 µM), inactives show at the top dose activity change, negative = inhibition, most hits filed as inhibitors
# Target sequence (Q27686 whole entry, looked up): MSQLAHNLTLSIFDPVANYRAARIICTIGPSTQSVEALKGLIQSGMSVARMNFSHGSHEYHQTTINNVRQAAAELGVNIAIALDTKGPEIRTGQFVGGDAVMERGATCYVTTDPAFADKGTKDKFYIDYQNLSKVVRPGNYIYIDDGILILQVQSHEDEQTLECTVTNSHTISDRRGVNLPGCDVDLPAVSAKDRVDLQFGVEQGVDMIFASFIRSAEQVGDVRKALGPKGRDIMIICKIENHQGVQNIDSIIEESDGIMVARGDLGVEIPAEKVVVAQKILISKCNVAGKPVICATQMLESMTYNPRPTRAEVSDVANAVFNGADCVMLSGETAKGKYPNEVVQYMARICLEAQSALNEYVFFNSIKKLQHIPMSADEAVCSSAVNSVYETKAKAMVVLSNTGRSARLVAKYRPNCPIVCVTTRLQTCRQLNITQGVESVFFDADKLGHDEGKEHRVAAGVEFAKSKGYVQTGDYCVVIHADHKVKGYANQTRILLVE
#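 Purified LmPK (0.1 nM) converted ADP (0.1 mM) to ATP with PEP (0.5 mM) in imidazole buffer pH 7.2 with KCl and MgCl2, 1 h at room temperature. ATP was read by Kinase-Glo luminescence; data normalized to uninhibited and no-enzyme controls.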
# RE007 growth inh – less growth of the S. pombe RE007 Vpr strain. S. pombe RE007 Vpr strain, BacTiter-Glo ATP luminescence, 24 h. Potency, µM (top dose mostly 92.2 µM), for inactives: top-dose activity change, negative = less growth, most hits filed as inhibitors. 360,000 compounds, 0.21% hits; active = well fitted falling curve with a large enough effect; inconclusive = small, poorly fitted or top-dose-only effect; inactive = no such curve, though single readings can be large or run the other way; note: nearly all actives have a fitted effect of over 50% in size
#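 Fission yeast RE007 carrying one integrated HIV-1 vpr copy, seeded at OD 0.01 in PMG+AL medium with 23 nL pinned compound. Grown 24 h at 30 degrees; viability read by BacTiter-Glo luminescence after 5 min.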
# AmpC no deterg – AmpC beta-lactamase inhibition without detergent. 330,000 compounds, 0.52% hits. AmpC nitrocefin hydrolysis, absorbance 480 nm, 0.0001% Triton. P00811. AID 485341. Potency, µM (series often up to 57.1 µM), inactives show top-dose activity change, negative = inhibition, usual class: inhibitors;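 note: plate controls were no compound for no effect and no enzyme for full effect; nearly all actives have a fitted effect of over 20% in size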
#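 20 mM phosphate pH 7.0 + 0.01% (detergent screen) or 0.0001% Triton X-100; 5.3 nM AmpC reagent; cpd preinc 15 min RT; nitrocefin (800 uM stock) to start; A480 q20 s × 4 min; Activity was normalised to no-enzyme and no-compound control wells.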
# AmpC inh detg – AmpC beta-lactamase inhibition with detergent present. AmpC hydrolysis of nitrocefin, absorbance 480 nm, 0.01% Triton. 370,000 compounds, 0.041% hits. Potency, µM (highest dose often 114 µM), for the others: at the top dose activity change, negative = inhibition, most hits filed as inhibitors. P00811;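 note: 0% = no-compound wells and -100% = no-enzyme wells; nearly all actives have a fitted effect of over 25% in size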
#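 AmpC (5.3 nM in the dispensed reagent) in 20 mM phosphate pH 7.0 with 0.01% (detergent screen) or 0.0001% Triton X-100 was preincubated with compounds for 15 min at room temperature. Nitrocefin was then added from an 800 uM solution, and hydrolysis was followed at 480 nm.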
# * hit, by the source's call; ? = inconclusive; . = not tested or not shown; [ ] = remark or other dose. Unless noted, calls come from the whole dose curve; as a rule, active = well fitted curve in the direction sought with a large enough effect; inconclusive = small, poorly fitted or top-dose-only effect, or another doubt; inactive = no such curve, though single readings can be large; an effect the other way counts as inactive or inconclusive. Unless noted, % is set by controls: 0 for no effect and ±100 for the full control effect; potency is the fitted concentration of half-maximal effect.
SMILES,Giardia FBPA inh,Tb PYK inh,LmPK inhibitor,RE007 growth inh,AmpC no deterg,AmpC inh detg
COc1ccc(-n2sc3ccc(F)cc3c2=O)cc1,.,?,.,10µM*,-32.9%,-13.6%
CCOc1cc(/C=C2\C(=O)N(c3nc(-c4ccc(Br)cc4)cs3)N=C2c2ccccc2)ccc1O,4.6%,-10.7%,-3.9%,-11.0%,15.8µM*,-8.5%
CCOc1ccc(S(=O)(=O)N(CC(=O)N/N=C/c2ccc(-c3ccc([N+](=O)[O-])cc3)o2)c2ccccc2)cc1,-9.1%,-2.1%,-0.2%,15.7%,12.6µM*,-5.3%
COc1ccc(/C=C/c2nc(C#N)c(N3CCCCC3)o2)cc1OC,.,1.8%,.,.,.,22.8%
N/C(=N\OC(=O)c1ccccc1Cl)c1ccccn1,-1.2%,?,7.08µM*,?,-9.0%,-3.2%
CC1=C(c2ccc(C(C)C)cc2)S(=O)(=O)NC1=NCc1ccccc1Br,.,3.6%,.,.,.,-1.9%
COc1cccc(NC(=O)CCc2nnc3n(Cc4ccccc4Cl)c(=O)c4ccccc4n23)c1,.,3.1%,.,.,.,20.6%
COc1ccc([N+](=O)[O-])c(C=CC(=O)c2ccccn2)c1,.,-1.7%,.,-23.3%,.,.
Cc1ccccc1-c1cc2c(nn1)-c1ccccc1C2=O,?,-19.6%,5.01µM*,-19.4%,-8.0%,3.9%
COc1ccc(/C=C/C(=O)c2ccccn2)cc1,?,?,8.91µM*,?,-19.8%,?
O=c1c2[nH]c3ccc(F)cc3c2ncn1CCN1CCN(Cc2ccccc2)CC1,1.9%,-5.0%,4.1%,2.6%,0.316µM*,?
Cc1ccc(S(=O)(=O)n2nc(OC(=O)c3ccccc3C)cc2N)cc1,-2.0%,0.2%,1.4%,-3.1%,31.6µM*,-14.5%
COc1ccc(S(=O)(=O)Nc2ccc3c(c2)CCCN3S(=O)(=O)c2ccc(C)cc2)cc1F,.,-13.2%,.,.,.,9.5%
COc1ccc(-n2c(CCc3ccccc3)n[nH]c2=S)cc1,0.5%,?,-8.4%,-3.5%,4.1%[2.29 µM],2.7%
COC(=O)CN(C)C1CC(=O)N(c2ccc(Cl)cc2)C1=O (stereo not drawn),-6.5%,1.1%,-5.2%,15.8µM*,-11.9%,?
Cc1cc(C)cc(-n2c(SCC(=O)Nc3ccccc3F)nc3c(oc4ccccc43)c2=O)c1,.,1.5%,.,.,.,4.2%
Cn1c(=O)c2c(SCC(N)=O)nc(CC(C)(C)C)nc2n(C)c1=O,?,5.1%,-0.5%,-9.1%,6.31µM*,?
COC(=O)c1nc(-c2ccc3c(n2)C(=O)C(N)=C(OC)C3=O)c(N)c(-c2ccc(OC)c(OC)c2O)c1C,9.98µM*,-0.2%,-8.4%,7.4%,-11.4%,2.9%
COc1ccc2nc(NC(=O)CSCc3c(C)noc3C)sc2c1,.,9.6%,.,0.7%,25.1µM*,?
Cc1nc2ccc(Cl)cc2nc(C)/c1=N\O,14.1µM*,0.5%,1.4%,-14.6%,-32.5%,?
CCCN(CCC)C(=O)Cn1c(=O)n(CCCCC(=O)NC2CCCC2)c(=O)c2ccccc21,1.0%,2.3%,-6.9%,-4.6%,0.316µM*,-1.2%
Cc1cc(C)n(Cc2ccc(Cl)cc2Cl)c(=O)c1S(=O)(=O)c1ccccc1,-29.7%,2.5%,-0.2%,4.3%,0.159µM*,4.5%
O=C(CSc1cn(Cc2ccccc2)c2ccccc12)N1CCOCC1,-3.0%,-5.2%,0.6%,-6.9%,44.7µM*,?
CCOC(=O)c1c(OCC)[nH]c2c1cc(O)c1ccccc12,19.9µM*,-19.5%,?,-18.2%,-45.7%,-12.8%
Cc1ccc(NC(=O)Cc2ccc(Cl)cc2)cc1S(=O)(=O)N1CCCCCC1,.,3.6%,.,-0.4%,-24.9%,-8.2%
SMILES,Giardia FBPA inh,Tb PYK inh,LmPK inhibitor,RE007 growth inh,AmpC no deterg,AmpC inh detg
O=C(c1ccc(Cn2cc(Br)cn2)o1)n1cccn1,4.7%,-0.4%,14.0%,0.2%,0.501µM*,2.0%
O=[N+]([O-])c1cccc(/C=N/Nc2ccccn2)c1,-0.8%,-8.2%,-2.3%,4.5%,-3.6%,-13.5%
COc1ccc(S(=O)(=O)n2nc(C)c(S(=O)(=O)N3CCC(C)CC3)c2C)cc1C,.,-8.9%,.,.,.,17.8%
Cc1ccc(S(=O)(=O)c2ccccc2)cc1S,-4.3%,.,14.1µM*,.,-35.3%,5.0%
CCOc1ccc(CNc2ccc(N3CCN(Cc4ccccc4)CC3)cc2)cc1,-17.5%,4.1%,-0.5%,-21.3%,-0.8%,-8.3%
Cc1cccc(N2CCN(C(=O)C3CCCN(S(=O)(=O)c4cccc5nsnc45)C3)CC2)c1C (stereo not drawn),.,-4.6%,.,.,.,-5.2%
O=C(O)CN1C(=O)/C(=C\c2cc(Br)ccc2OCc2ccc([N+](=O)[O-])cc2)SC1=S,-6.3%,-18.6%,1.3%,9.5%,20µM*,-4.5%
COc1ccc(C(=O)Nc2cc(C)on2)c(OC)c1,-3.8%,-3.0%,-3.3%,-13.5%,-6.1%,?
Cc1cccc(NC(=O)c2ccoc2C)n1,4.6%,-7.7%,?,-20.6%,-11.9%,-4.2%
CC(C)(O)C1Cc2cc(/C=C/C(=O)O)c(O)cc2O1 (stereo not drawn),-27.1%,?,28.2µM*,?,-16.0%,3.4%
O=C(CNC1CCCCCC1)Nc1ccc(S(=O)(=O)NC2CC2)cc1,0.6%,2.3%,-2.3%,5.7%,0.159µM*,-0.1%
Cc1cccc(NC(=O)c2ccccc2NC(=O)c2ccco2)c1,.,7.7%,-1.9%,-3.9%,6.31µM*,-0.1%
CC/C=C(\C(=O)N[C@H]1C(=O)N2C(C(=O)OCOC(=O)C(C)(C)C)=C(COC(N)=O)CS[C@H]12)c1csc(N)n1,.,-8.3%,.,.,.,.
CCOc1ccc(N=Cc2c(C)[nH]n(-c3nc4ccccc4[nH]3)c2=O)cc1,-3.8%,?,22.4µM*,3.98µM*,-16.4%,-1.8%
Cc1c2c(=O)n(-c3nc4ccccc4s3)nc-2cc(O)n1Cc1ccccc1,-6.2%,2.9%,-10.9%,4.5%,15.8µM*,0.0%
O=C(CCNc1ccc(F)c(Cl)c1)c1ccco1,-4.0%,2.3%,-2.6%,-23.8%,-23.1%,-5.5%
O=[N+]([O-])c1cccc(/C=N/n2c(-c3cccnc3)n[nH]c2=S)c1,-8.1%,2.24µM*,11.1%,9.4%,-32.5%,-9.2%
CCN(CC)c1ccc(/C=C2\CCC(/C=C(\C#N)C(=O)Nc3ccccc3F)=C2N2CCOCC2)cc1,-1.4%,-18.5%,11.2µM*,-4.1%,-20.9%,-9.6%
